According to PubChem BioAssay (NCATS):
Inconclusive results are not listed. The source made the active and inactive calls. Unless noted, calls follow the shape of the full dose curve.

Tests used:
[1] = molecular target: Lysosomal acid glucosylceramidase (Homo sapiens) (UniProt P04062); experiment: Glucocerebrosidase-p2 (AID 348; in the data active = potency below about 10 µM; also: potency is read from the fitted curve at half-maximal effect); details: purified GBA, blue fluorogenic substrate, 40 min
How it was run: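 Normal human glucocerebrosidase (0.2 nM) with blue fluorogenic substrate (80 uM final) in citrate/phosphate pH 5.9 with 10mM sodium taurocholate, 0.01% tween-20; 40 min RT, NaOH/glycine stop; fluorescence Ex 365/Em 440; AC50 from a titration from 0.6 nM upwards.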

[2] = AP1 Signaling Pathway (AID 357; active = well fitted curve in either direction with a large enough effect, not every such curve was filed as active; also: % is scaled to controls: 0 for no effect and ±100 for the full control effect); details: ME-180 AP-1-bla reporter, EGF-induced, beta-lactamase ratio, 5 h; at 7.69 µM (top of the series) unless noted
How it was run: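 AP-1-bla ME-180 cells with beta-lactamase reporter under AP-1 response element, stimulated with EC50 EGF; compounds titrated, 5 hours at 37 degrees Celsius. CCF4 read at 460/530 nm ratio; positive and negative modulators judged by AC50.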

[3] = molecular target: Cytochrome P450 1A2 (Homo sapiens) (UniProt P05177); experiment: p450-cyp1a2 (AID 410); details: recombinant CYP1A2, luciferin-ME demethylation, luminescence; series mostly up to 57 µM; also: potency is read from the fitted curve at half-maximal effect;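 as to activity change, negative = inhibition: -100% = full effect of reference inhibitor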
How it was run: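 O-Demethylation of luciferin 6' methyl ether by human CYP1A2 is monitored as luciferase luminescence. Substrate sits at Km (100uM); enzyme is 20nM. Values are scaled to 57 uM furafylline as maximal inhibition.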

[4] = Stat Signaling Pathway (AID 446; active = well fitted curve in either direction with a large enough effect, not every such curve was filed as active;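 also: ME-180 cervical cancer cells given 40 pM IL-6 alongside compound; SIE-controlled beta-lactamase reporter measured as 460/530 nm FRET emission ratio; % is scaled to controls: 0 for no effect and ±100 for the full control effect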); details: ME-180 SIE beta-lactamase reporter, IL-6 stimulated, 5 h; at 7.69 µM (top of the series) unless noted
How it was run: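 Overnight-plated ME-180 cells bearing a STAT Inducible Element beta-lactamase reporter; 5 h co-exposure to compound and 40 pM IL-6; values normalized to 300 pM IL-6 and 125 nM JAK inhibitor controls.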

[5] = molecular target: Glucocorticoid receptor (Homo sapiens) (UniProt P04150); experiment: GR-EFC Redistribution (AID 451); details: CHO-K1 GR-EFC translocation, beta-gal luminescence, 2 h; also: potency is read from the fitted curve at half-maximal effect
How it was run: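 Translocation of GR-ED fusion to nuclear EA restores b-gal, read by luminescence after 1 h room-temperature detection. Engineered CHO-K1 biosensor cells, 1,000/well, exposed 2 h at 37 C to titrations up to 46 uM final.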

[6] = molecular target: Mitogen-activated protein kinase 10 (Mus musculus) (UniProt Q61831); experiment: JNK3 AlphaScreen Assay (AID 530; active = well fitted curve in either direction with a large enough effect, not every such curve was filed as active;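 also: kinase came from lysate of stimulated human HepG2 cells; signal reports phosphorylation of biotinylated GST-cJun 1-79 at Ser73 with 10 µM ATP; % is scaled to controls: 0 for no effect and ±100 for the full control effect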); details: JNK3 lysate, c-Jun phosphorylation; series mostly up to 57.1 µM
How it was run: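 qHTS titrations with 15 min compound pre-incubation before adding ATP (10 uM final). Read-out: AlphaScreen of Ser73-phosphorylated biotin-GST-cJun using HepG2 lysate JNK3 activated by IL-1β and TNFα.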

[7] = molecular target: 3',5'-cyclic-AMP phosphodiesterase 4B (Homo sapiens) (UniProt Q07343); experiment: qHTS Assay for Inhibitors of PDE-IV (AID 607; active = well fitted activation curve with a large enough effect in the main read-out, with a control signal flat, not every such curve was filed as active; also: % of control where 0% means no effect); details: HEK293 ACTOne CNG channel cells, membrane potential fluorescence; series mostly up to 22.9 µM
How it was run: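 Live HEK293 cells with a modified cyclic nucleotide-gated (CNG) channel report intracellular cAMP via membrane-potential dye fluorescence (ex 535/em 590 nm). Endogenous PDE-IV was targeted. Compounds were tested at up to 22.9 uM final; RO 20-1724 100 uM served as control.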

[8] = molecular target: Cytochrome P450 3A4 (Homo sapiens) (UniProt P08684); experiment: qHTS Assay for Activators of Cytochrome P450 3A4 (AID 885; active = well fitted curve in the direction sought with a large enough effect; an effect the other way counts as inactive or inconclusive; also: nearly all actives have a fitted effect of over 65% in size); details: recombinant CYP3A4, Luciferin-PPXE luminescence, 60 min; series mostly up to 57.1 µM
How it was run: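 Using 20nM recombinant human CYP3A4 in potassium phosphate (200mM), substrate Luciferin-PPXE at 25uM, luminescent luciferin detection followed a 60-min RT NADPH reaction; data scaled to 57 uM ketoconazole.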

[9] = qHTS Assay for Identification of Small Molecule Agonists for Hypoxia Response Element Signaling Pathway (AID 914; active = well fitted activation curve with a large enough effect in the signal ratio, with a control signal flat, not every such curve was filed as active; the % refers to the signal ratio; also: % of control where 0% means no effect); details: ME-180 (cervical carcinoma) HRE-bla reporter, beta-lactamase ratio, CoCl2, 17 h; activation: stronger effect = higher value
How it was run: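 qHTS titration; ME-180 HRE-bla cells; EC50 CoCl2 co-treatment, 17 h at 37 degrees Celsius; CCF4 dye, ex 405nm, em 460nm and 530nm; %Activity from ratio; AC50.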

[10] = qHTS Assay for Lipid Storage Modulators (AID 1519); details: Drosophila S3 cells, BODIPY lipid droplet/cell ratio, laser cytometry, cells loaded with oleic acid; for activity change, negative = inhibition: at 57.5 µM (top of the series)
How it was run: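 Cells seeded at 5,000 per well were treated with compounds over a concentration series and loaded with oleic acid (400 uM, as added). Lipid droplet fluorescence (488 nm excitation, 500-530 nm channel) was read by laser-scanning cytometry and normalized to 20 uM Triacsin C.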

[11] = Primary qHTS for small molecule stabilizers of the endoplasmic reticulum resident proteome: Secreted ER Calcium Modulated Protein (SERCaMP) assay (AID 1508630; active = well fitted curve in the direction sought with a large enough effect; an effect the other way counts as inactive or inconclusive; also: % is scaled to controls: 0 for no effect and ±100 for the full control effect); details: SH-SY5Y GLuc-SERCaMP (Gaussia luciferase released on ER calcium loss) secretion, thapsigargin, luminescence; series mostly up to 38.4 µM
How it was run: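 The SH-SY5Y reporter protocol was run at 3 concentrations up to 38.3 uM (primary) or 11 concentrations (follow-up): 16 h compound, 100 nM thapsigargin for 4 h, then extracellular luciferase luminescence.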

[12] = molecular target: Cytochrome P450 2D6 (Homo sapiens) (UniProt P10635); experiment: qHTS Assay for Inhibitors and Substrates of Cytochrome P450 2D6 (AID 891; active = well fitted curve in the direction sought with a large enough effect; an effect the other way counts as inactive or inconclusive; also: potency is read from the fitted curve at half-maximal effect; nearly all actives have a fitted effect of over 60% in size); details: recombinant CYP2D6, luciferin-ME EGE luminescence; series mostly up to 57.1 µM
How it was run: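 Luminescent read-out of luciferin formed by 5 nM human CYP2D6 demethylating 30 uM Luciferin-ME EGE (Km level) over 60 min at room temperature after NADPH regeneration addition. Data normalized to full inhibition by 1.43 uM quinidine.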

[13] = molecular target: Cytochrome P450 3A4 (Homo sapiens) (UniProt P08684); experiment: qHTS Assay for Inhibitors and Substrates of Cytochrome P450 3A4 (AID 884; active = well fitted curve in the direction sought with a large enough effect; an effect the other way counts as inactive or inconclusive; also: % is scaled to controls: 0 for no effect and ±100 for the full control effect; nearly all actives have a fitted effect of over 50% in size); details: recombinant CYP3A4, Luciferin-PPXE luminescence; series mostly up to 57.1 µM
How it was run: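 Luminescent readout of luciferin produced by CYP3A4 (20 nM) dealkylation of Luciferin-PPXE, 25 uM (its KM). NADPH-driven reaction ran 60 min at RT after 10 min compound preincubation; data scaled to 57 uM ketoconazole as 100% inhibition.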

[14] = molecular target: Cytochrome P450 2C19 (Homo sapiens) (UniProt P33261); experiment: qHTS Assay for Inhibitors and Substrates of Cytochrome P450 2C19 (AID 899; active = well fitted curve in the direction sought with a large enough effect; an effect the other way counts as inactive or inconclusive; also: potency is read from the fitted curve at half-maximal effect; nearly all actives have a fitted effect of over 60% in size); details: recombinant CYP2C19, luciferin-H EGE luminescence; series mostly up to 57.1 µM
How it was run: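 Luminescence readout of luciferin formed from 10uM Luciferin-H EGE (KM level) by 5 nM CYP2C19 in 50mM KPO4. 60 min NADPH-driven reaction at 37C after 10 min compound preincubation; data scaled to 57uM ketoconazole inhibition.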

[15] = measured here: cell count channel max response
[16] = measured here: lipid channel max response

Chain of Glucocorticoid receptor (Homo sapiens) (P04150 whole entry, looked up, the tested form may be a part): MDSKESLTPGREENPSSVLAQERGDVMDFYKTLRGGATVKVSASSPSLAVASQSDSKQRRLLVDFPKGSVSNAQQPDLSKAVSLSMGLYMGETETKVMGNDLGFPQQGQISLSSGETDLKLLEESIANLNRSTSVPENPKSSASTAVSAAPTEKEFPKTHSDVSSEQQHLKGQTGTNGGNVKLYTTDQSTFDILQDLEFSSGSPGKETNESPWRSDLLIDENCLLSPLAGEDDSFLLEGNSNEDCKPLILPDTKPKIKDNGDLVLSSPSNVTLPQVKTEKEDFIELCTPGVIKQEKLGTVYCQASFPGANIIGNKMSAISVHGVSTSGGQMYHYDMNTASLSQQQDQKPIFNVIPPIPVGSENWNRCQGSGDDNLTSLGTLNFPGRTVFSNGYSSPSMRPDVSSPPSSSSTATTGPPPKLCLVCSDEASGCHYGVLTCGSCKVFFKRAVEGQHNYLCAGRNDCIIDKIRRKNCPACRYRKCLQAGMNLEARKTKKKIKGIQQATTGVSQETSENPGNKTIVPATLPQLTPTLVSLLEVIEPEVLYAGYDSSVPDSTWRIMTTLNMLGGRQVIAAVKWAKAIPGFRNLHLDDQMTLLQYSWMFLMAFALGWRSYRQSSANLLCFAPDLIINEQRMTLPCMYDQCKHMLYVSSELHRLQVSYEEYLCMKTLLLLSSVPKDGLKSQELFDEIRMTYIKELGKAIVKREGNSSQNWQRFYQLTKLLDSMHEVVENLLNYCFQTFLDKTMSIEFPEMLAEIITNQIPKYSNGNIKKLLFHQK
Chain of Cytochrome P450 2D6 (Homo sapiens) (P10635 whole entry, looked up): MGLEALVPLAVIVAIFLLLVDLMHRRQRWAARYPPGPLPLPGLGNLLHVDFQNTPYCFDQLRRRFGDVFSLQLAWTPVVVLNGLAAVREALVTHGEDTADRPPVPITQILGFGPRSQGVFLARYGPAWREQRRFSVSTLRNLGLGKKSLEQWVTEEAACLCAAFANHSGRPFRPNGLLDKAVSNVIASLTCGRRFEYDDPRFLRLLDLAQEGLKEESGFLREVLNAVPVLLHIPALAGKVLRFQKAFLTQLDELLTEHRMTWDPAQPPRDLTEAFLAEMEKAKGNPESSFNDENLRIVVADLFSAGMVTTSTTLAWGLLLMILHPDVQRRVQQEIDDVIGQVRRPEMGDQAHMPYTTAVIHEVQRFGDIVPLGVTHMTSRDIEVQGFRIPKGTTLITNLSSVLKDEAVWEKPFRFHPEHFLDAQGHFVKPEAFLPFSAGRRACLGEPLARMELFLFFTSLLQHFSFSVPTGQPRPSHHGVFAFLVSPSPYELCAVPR
Chain of Cytochrome P450 1A2 (Homo sapiens) (P05177 whole entry, looked up): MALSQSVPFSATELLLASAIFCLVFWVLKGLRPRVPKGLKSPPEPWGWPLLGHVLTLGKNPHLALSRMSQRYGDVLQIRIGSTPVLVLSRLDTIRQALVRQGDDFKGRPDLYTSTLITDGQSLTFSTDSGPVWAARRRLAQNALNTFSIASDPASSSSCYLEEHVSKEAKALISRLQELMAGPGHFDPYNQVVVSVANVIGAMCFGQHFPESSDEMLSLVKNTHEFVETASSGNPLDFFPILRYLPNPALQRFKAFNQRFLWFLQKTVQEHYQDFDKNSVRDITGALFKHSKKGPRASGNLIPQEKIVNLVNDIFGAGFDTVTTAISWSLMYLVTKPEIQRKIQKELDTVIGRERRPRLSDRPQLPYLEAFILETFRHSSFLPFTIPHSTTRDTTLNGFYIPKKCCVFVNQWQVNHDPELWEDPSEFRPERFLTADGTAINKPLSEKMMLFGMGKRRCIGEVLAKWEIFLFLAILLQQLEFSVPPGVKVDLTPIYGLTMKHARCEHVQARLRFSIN
Chain of 3',5'-cyclic-AMP phosphodiesterase 4B (Homo sapiens) (Q07343 whole entry, looked up): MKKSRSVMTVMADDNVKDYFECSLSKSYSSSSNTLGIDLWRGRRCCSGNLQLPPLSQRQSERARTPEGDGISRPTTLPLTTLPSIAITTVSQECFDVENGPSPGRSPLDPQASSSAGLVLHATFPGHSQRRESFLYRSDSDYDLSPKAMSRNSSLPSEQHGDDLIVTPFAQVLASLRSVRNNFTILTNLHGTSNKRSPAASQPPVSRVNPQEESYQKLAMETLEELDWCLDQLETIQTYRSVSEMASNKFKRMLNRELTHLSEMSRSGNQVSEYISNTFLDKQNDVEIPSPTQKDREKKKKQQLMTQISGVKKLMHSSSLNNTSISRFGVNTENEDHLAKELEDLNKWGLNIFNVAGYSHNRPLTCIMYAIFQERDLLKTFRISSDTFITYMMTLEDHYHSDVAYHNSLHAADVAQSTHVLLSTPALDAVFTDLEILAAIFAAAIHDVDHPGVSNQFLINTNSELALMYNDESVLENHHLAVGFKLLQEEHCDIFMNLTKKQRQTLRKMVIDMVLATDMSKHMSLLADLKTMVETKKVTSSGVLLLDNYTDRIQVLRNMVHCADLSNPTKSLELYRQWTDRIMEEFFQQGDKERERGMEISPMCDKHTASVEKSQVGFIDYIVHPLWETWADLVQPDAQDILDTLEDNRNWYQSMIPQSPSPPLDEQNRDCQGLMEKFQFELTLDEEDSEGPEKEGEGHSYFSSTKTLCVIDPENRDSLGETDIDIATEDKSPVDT
Chain of Cytochrome P450 3A4 (Homo sapiens) (P08684 whole entry, looked up): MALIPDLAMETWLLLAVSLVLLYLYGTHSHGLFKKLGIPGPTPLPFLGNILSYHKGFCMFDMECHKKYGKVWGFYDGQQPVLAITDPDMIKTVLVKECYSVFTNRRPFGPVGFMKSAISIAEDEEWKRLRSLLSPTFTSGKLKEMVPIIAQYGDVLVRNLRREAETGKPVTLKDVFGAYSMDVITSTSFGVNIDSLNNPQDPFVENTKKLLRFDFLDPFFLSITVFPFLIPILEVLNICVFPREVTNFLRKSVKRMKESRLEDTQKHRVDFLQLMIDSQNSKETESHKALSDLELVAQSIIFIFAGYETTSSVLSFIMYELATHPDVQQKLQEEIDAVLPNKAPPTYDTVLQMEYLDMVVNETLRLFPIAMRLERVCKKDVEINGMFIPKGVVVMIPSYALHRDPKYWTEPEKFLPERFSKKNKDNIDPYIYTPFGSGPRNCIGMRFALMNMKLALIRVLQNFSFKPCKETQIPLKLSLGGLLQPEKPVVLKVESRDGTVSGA
Chain of Lysosomal acid glucosylceramidase (Homo sapiens) (P04062 whole entry, looked up): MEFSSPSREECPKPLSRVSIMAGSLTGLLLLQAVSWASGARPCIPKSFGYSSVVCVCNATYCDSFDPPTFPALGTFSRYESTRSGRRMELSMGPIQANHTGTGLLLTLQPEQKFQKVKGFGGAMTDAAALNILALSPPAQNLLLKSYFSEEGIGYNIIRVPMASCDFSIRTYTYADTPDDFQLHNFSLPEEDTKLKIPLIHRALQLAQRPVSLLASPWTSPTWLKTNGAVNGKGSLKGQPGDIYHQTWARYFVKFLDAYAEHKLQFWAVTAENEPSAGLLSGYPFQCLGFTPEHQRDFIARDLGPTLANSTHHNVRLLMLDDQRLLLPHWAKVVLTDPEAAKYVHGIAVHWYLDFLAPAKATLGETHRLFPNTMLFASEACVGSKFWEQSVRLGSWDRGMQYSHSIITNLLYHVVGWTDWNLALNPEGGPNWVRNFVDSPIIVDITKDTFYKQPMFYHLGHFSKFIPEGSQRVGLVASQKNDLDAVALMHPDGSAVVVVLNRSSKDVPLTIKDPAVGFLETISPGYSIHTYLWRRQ
Chain of Cytochrome P450 2C19 (Homo sapiens) (P33261 whole entry, looked up): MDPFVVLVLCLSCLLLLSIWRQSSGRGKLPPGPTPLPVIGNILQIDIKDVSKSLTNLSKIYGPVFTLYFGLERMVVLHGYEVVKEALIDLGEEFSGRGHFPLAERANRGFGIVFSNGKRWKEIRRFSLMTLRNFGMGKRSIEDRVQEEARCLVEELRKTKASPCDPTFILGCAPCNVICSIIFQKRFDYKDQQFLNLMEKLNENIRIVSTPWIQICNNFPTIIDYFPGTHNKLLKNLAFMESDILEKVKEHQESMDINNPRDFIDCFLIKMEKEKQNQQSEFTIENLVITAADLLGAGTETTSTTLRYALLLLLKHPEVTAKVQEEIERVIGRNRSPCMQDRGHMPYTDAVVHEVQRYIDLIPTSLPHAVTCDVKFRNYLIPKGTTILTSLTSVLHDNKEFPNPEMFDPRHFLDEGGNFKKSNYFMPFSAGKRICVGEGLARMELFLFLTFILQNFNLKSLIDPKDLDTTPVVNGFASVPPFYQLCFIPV

Cc1noc(C)c1C(=O)N1CCC2(CCN(Cc3ccncc3)CC2)CC1
0.0469%: max response [10, 15]
inactive: Potency [1] > 11.4 µM | activity change, negative = inhibition [2] 5.66% | Potency [3] | activity, negative = inhibition [4] -5.26% | Potency [5] > 46 µM | Potency [6] | Potency [7] | Potency [8] | activation [9] 14.4% | activity change, negative = inhibition [10] 4.47% | outcome [11]
9.36%: max response [10, 16]

CC(C)CN1CCCC2(CCN(C(=O)c3csnn3)CC2)C1
21%: max response [10, 16]
active: Potency [12] 5.01 µM
15.1%: max response [10, 15]
inactive: Potency [1] > 11.4 µM | activity change, negative = inhibition [2] 1.87% | Potency [3] | activity, negative = inhibition [4] -5.65% | Potency [5] > 46 µM | Potency [6] | Potency [7] | Potency [8] | activity change, negative = inhibition [10] 2.3% | outcome [11]

O=C(c1cccc(F)c1)N1CCC2(CCN(Cc3ccccc3)CC2)CC1
active: Potency [12] 7.94 µM
inactive: Potency [1] > 11.4 µM | activity change, negative = inhibition [2] -3.73% | Potency [3] | activity, negative = inhibition [4] 0.711% | Potency [5] > 46 µM | Potency [6] | Potency [7] | activity change, negative = inhibition [10] 2.97% | outcome [11]
6.47%: max response [10, 15]
15.1%: max response [10, 16]

Cn1cccc1C(=O)N1CCC2(CCN(Cc3ccccc3)CC2)CC1
16.4%: max response [10, 15]
active: Potency [12] 7.94 µM
22.8%: max response [10, 16]
inactive: Potency [1] > 11.4 µM | activity change, negative = inhibition [2] -1.12% | Potency [3] | activity, negative = inhibition [4] 4.92% | Potency [5] > 46 µM | Potency [6] | Potency [7] | activity change, negative = inhibition [10] 4.86% | outcome [11]

COc1ccccc1CN1CCCC2(CCN(C(=O)c3cccn3C)CC2)C1
21.7%: max response [10, 15]
inactive: Potency [1] > 11.4 µM | activity change, negative = inhibition [2] -2.64% | Potency [3] | activity, negative = inhibition [4] 4.46% | Potency [5] > 46 µM | Potency [6] | Potency [7] | Potency [8] | activity change, negative = inhibition [10] 4.14% | outcome [11]
29.7%: max response [10, 16]
active: Potency [12] 3.16 µM

N#Cc1ccc(CN2CC3(CCN(C(=O)c4cccc(F)c4)CC3)C2)cc1
2.82%: max response [10, 15]
active: Potency [3] 3.98 µM | Potency [14] 2 µM
inactive: Potency [1] > 11.4 µM | activity change, negative = inhibition [2] 20.2% | activity, negative = inhibition [4] -1.68% | Potency [5] > 46 µM | Potency [7] | Potency [13] | activity change, negative = inhibition [10] -2.25% | outcome [11]
3.31%: max response [10, 16]

O=C(c1ccco1)N1CCC[C@@]2(CCN(C(c3ccccc3)c3ccccc3)C2)C1
-10.5%: max response [10, 15]
active: Potency [3] 25.1 µM | Potency [12] 3.16 µM
-26.4%: max response [10, 16]
inactive: Potency [1] > 11.4 µM | activity change, negative = inhibition [2] -9.33% | activity, negative = inhibition [4] 3.09% | Potency [5] > 46 µM | Potency [6] | Potency [7] | Potency [8] | activity change, negative = inhibition [10] -15.2% | outcome [11]
